# Measured values taken from PubChem BioAssay (EPA / NIEHS).
# Values joined by “and” are separate entries in the source; they are usually repeats but may differ in a detail not shown here. Identical values can stand only once. Inconclusive results are not listed. Active and inactive are the calls of the source. Rule for the calls, unless noted: active = hit-call score of the fitted dose curve at least 0.9, where 1 is the maximum; inactive = score below 0.9.
# Assays:
# [1] = CCTE_Deisenroth_5AR_NBTE_donor: CCTE's 5alpha-reductase NanoBRET Target Engagement Assay […], Deisenroth Lab (AID 2284319); conditions: actives raise or lower the signal
# Summary of the method: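 HEK293T cells were reverse transfected with an SRD5A2-NanoLuc vector for 20 h, exposed to test chemical (8 points, 10 nM - 29.9 uM) for 3 h, then testosterone tracer for 2 h more. Donor luminescence (460 nm) was read; bidirectional fit versus DMSO.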
# [2] = CCTE_Deisenroth_5AR_NBTE_acceptor: CCTE's 5alpha-reductase NanoBRET Target Engagement Assay - Autofluorescence Screen, Deisenroth Lab (AID 2284321); conditions: actives raise or lower the signal;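 note: compound fluorescence in the acceptor channel under 460 nm excitation flags autofluorescence artifacts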
# Summary of the method: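 Acceptor-channel fluorescence flags artifacts, with excitation fixed at 460 nm. Nominal 100 uM chemical samples were read in triplicate runs, and signal changes were fitted in both directions relative to DMSO.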
# SRD5A2 (gene 6716) = assay: CCTE_Deisenroth_5AR_NBTE_ratio: CCTE's 5alpha-reductase NanoBRET Target Engagement Assay - Ratio, Deisenroth Lab (AID 2284322); conditions: actives raise or lower the signal
# Summary of the method: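 HEK293T cells transiently expressing an SRD5A2-NanoLuc fusion (20 h post-transfection) were exposed to test chemical (10 nM - 29.9 uM, 8 points) for 3 h, then testosterone tracer for a further 2 h. Acceptor/donor BRET ratio was fitted bidirectionally against DMSO baseline.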
# [3] = IUF_NPC2b_neuronal_migration_120hr: Leibniz Research Institute for Environmental Medicine (IUF) 120-hour Neural Progenitor Cell Migration Assay for Neuron Migration (NPC2b) (AID 2284300)
# Summary of the method: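 TUBB3-positive neurons are imaged after 120 h of differentiation, and their mean distance from the sphere edge is normalised to radial glia migration. Single 0.3 mm fetal hNPC spheres on poly-D-lysine/laminin received 7 compound concentrations, ≤0.1% DMSO, refreshed at day 3.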
# [4] = IUF_NPC3_neuronal_differentiation_120hr: Leibniz Research Institute for Environmental Medicine (IUF) 120-hour Neuronal Differentiation Assay (NPC3) (AID 2284301)
# Summary of the method: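 Neuronal differentiation of primary human neural progenitors measured by high-content imaging: percent TUBB3+ of Hoechst+ nuclei within migrated area at 120 h, seven-point serial dilution plus solvent control, gain or loss relative to DMSO.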
# [5] = IUF_NPC4_neurite_length_120hr: Leibniz Research Institute for Environmental Medicine (IUF) 120-hour Neuronal Morphology Assay for Neurite Length (NPC4) (AID 2284302)
# Summary of the method: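 Neurons from differentiating human fetal neural progenitor spheres are scored for average neurite length after five days of compound exposure. Fitting uses DMSO as negative control.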
# CD69, CD69 (gene 969) = assay: BSK_LPS_CD69: BioMAP Diversity Plus: LPS Assay for CD69 Biomarker Activity (AID 2284303); conditions: primary human HUVEC with PBMC
# Summary of the method: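 CD69 surface levels were read by ELISA after 24 h chemical treatment of an LPS-stimulated HUVEC plus PBMC co-culture; positive-direction fit against DMSO vehicle.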
# [6] = IUF_NPC5_oligodendrocyte_differentiation_120hr: Leibniz Research Institute for Environmental Medicine (IUF) 120-hour Oligodendrocyte Differentiation Assay (NPC5) (AID 2284304; active = hit-call score of the fitted dose curve at least 0.9, where 1 is the maximum;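 note: primary human fetal neural progenitor spheres plated to migrate and differentiate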)
# Summary of the method: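 Oligodendrocyte differentiation scored as O4-positive cells, found by CNN image analysis, as percent of Hoechst-stained nuclei in the migration area. Scoring followed 5 days of exposure of plated hNPC neurospheres differentiating in DMEM/F12 N2 medium at 37C, with compound refreshed at day 3.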
# [7] = IUF_NPC4_neurite_area_120hr: Leibniz Research Institute for Environmental Medicine (IUF) 120-hour Neuronal Morphology Assay for Neurite Area (NPC4) (AID 2284305; active = hit-call score of the fitted dose curve at least 0.9, where 1 is the maximum)
# Summary of the method: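 Endpoint at 120 h: automated imaging of TUBB3/Hoechst-stained differentiating human neural progenitor spheres, neurite area per neuron from skeletonization. DMSO solvent control, not above 0.1%, set the baseline; medium was half-replaced on day 3.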
# [8] = IUF_NPC2-5_cytotoxicity_72hr: Cytotoxicity Assessment at 72 hours in the Leibniz Research Institute for Environmental Medicine (IUF) Neural Progenitor Cell Migration and Differentiation Assay for Cytotoxicity (NPC2-5) (AID 2284306; active = hit-call score of the fitted dose curve at least 0.9, where 1 is the maximum;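 note: LDH release into supernatant measured by resorufin fluorescence marking membrane damage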)
# Summary of the method: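 Primary human neural progenitor spheres migrate and differentiate on laminin. Compound is present from the start of differentiation, with DMSO kept at or below 0.1%. At 72 h, supernatant LDH is quantified fluorometrically, with values fitted in the positive direction.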
# [9] = IUF_NPC2-5_cytotoxicity_120hr: Cytotoxicity Assessment at 120 hours in the Leibniz Research Institute for Environmental Medicine (IUF) Neural Progenitor Cell Migration and Differentiation Assay (NPC2-5) (AID 2284307; active = hit-call score of the fitted dose curve at least 0.9, where 1 is the maximum)
# Summary of the method: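 Membrane-integrity loss measured as LDH activity in medium supernatant via resazurin-to-resorufin fluorescence after 120 h exposure. hNPC spheres from GW 16-19 fetal cortex differentiated on poly-D-lysine/laminin, 37C, medium half-refreshed day 3; seven concentrations, DMSO max 0.1%.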
# [10] = IUF_NPC2-5_cell_number_120hr: Cell Number Assessment at 120 hours in the Leibniz Research Institute for Environmental Medicine (IUF) Neural Progenitor Cell Migration and Differentiation Assay (NPC2-5) (AID 2284308);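 note: count of Hoechst-stained nuclei in migration zone around plated human neural progenitor spheres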
# Summary of the method: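 Counting of all Hoechst-stained nuclei in the migration area at 120 h, versus DMSO control. Primary hNPC spheres differentiated on poly-D-lysine/laminin in N2 medium at 37C, dosed from day 0 (7 concentrations, DMSO ≤0.1%), half-refed day 3.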
# [11] = IUF_NPC2-5_viability_120hr: Viability Assessment at 120 hours in the Leibniz Research Institute for Environmental Medicine (IUF) Neural Progenitor Cell Migration and Differentiation Assay (NPC2-5) (AID 2284312)
# Summary of the method: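 Human fetal (GW 16-19) neural progenitor spheres of 0.3 mm were plated on poly-D-lysine/laminin in N2 differentiation medium and exposed from day 0 for 120 h, with half-medium refresh at day 3. Viability was read as alamar blue resazurin-to-resorufin fluorescence against DMSO.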
# [12] = CCTE_Mundy_HCI_iCellGluta_NOG_NeuriteLength: CCTE's Neurite Outgrowth Assay in iCellGluta cells for Neurite Length, Mundy Lab (AID 2284318; active = hit-call score of the fitted dose curve at least 0.9, where 1 is the maximum)
# Summary of the method: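 Automated high-content imaging of betaIII-tubulin (Alexa Fluor-488) and Hoechst-stained cells gave neurite length, normalized to the DMSO baseline.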
# TTR (gene 7276) = assay: CCTE_GLTED_hTTR_0.5uM: CCTE's human Transthyretin (hTTR) Inhibition Assay, with 0.5uM TTR, Great Lakes Toxicology and Ecology Division (GLTED) Lab (AID 2284320)
# Summary of the method: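 Probe (ANSA) displacement from 0.5 uM human transthyretin was followed by fluorescence (ex 380, em 475) after a 2 h incubation with chemical. Activity was scored as signal loss and fitted positively relative to DMSO.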
# IYD (gene 389434) = assay: CCTE_GLTED_hIYD: CCTE's human Iodotyrosine Deiodinase (xIYD) Inhibition Assay, Great Lakes Toxicology and Ecology Division (GLTED) Lab (AID 2284317; active = hit-call score of the fitted dose curve at least 0.9, where 1 is the maximum;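 note: cell-free human IYD enzyme made in baculovirus insect cells; iodide freed from monoiodotyrosine measured by cerium arsenite color change at 420 nm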)
# Summary of the method: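 In the IYD assay, iodide released from MIT by insect-cell-expressed human enzyme was quantified after 3 h via Sandell-Kolthoff rate at 420 nm, with plate-wise normalization to MNT and solvent controls.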
# [13] = TAMU_PeakParms_SingleDonor1434_Asystole: Texas A&M University (TAMU) 1.5-hr Human Induced Pluripotent Stem Cell (iPSC)-derived Cardiomyocytes Calcium (Ca+2) Flux Assay for Cardiotoxicity: Asystole (quiescence of beating) (AID 2284328; active = hit-call score of the fitted dose curve at least 0.9, where 1 is the maximum)
# Summary of the method: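 Human iPSC-derived cardiomyocytes (donor 1434) were exposed to 0.2, 1, 10 and 100 uM compound in 0.5% DMSO for 90 min at 37C. Ca2+-dye fluorescence gave average peak frequency; POD is EC95, a 95% beat-rate drop versus DMSO.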
# [14] = VALA_TUBHUV_Agonist_CellCount: Viability Assessment in the VALA Sciences human Umbilical Vein Endothelial Tubule Formation (TUBHUV) Agonism Assay (AID 2284309; active = hit-call score of the fitted dose curve at least 0.9, where 1 is the maximum)
# Summary of the method: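 Viability endpoint by fluorescent imaging of fixed nuclear/CD31-stained HUVEC–HDF co-cultures. Readout is cell count, fitted upward against 0.1% DMSO. Compound exposure was 72 h in 10 ng/ml VEGF, after 3-day co-culture priming.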
# [15] = VALA_TUBIPS_Antagonist_TubuleLength: VALA Sciences human iPS-derived Endothelial Tubule Formation (TUBIPS) Antagonist Assay (AID 2284313; active = hit-call score of the fitted dose curve at least 0.9, where 1 is the maximum)
# Summary of the method: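 Tubule length was quantified by high-content imaging of CD31- and nuclear-stained cells, with 0.1% DMSO as neutral and 100 uM suramin as inhibition control. Compounds were applied for 3 days, in 10 ng/ml VEGF, to cultures pre-grown 3 days.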
# [16] = VALA_TUBHUV_Antagonist_TubuleLength: VALA Sciences human Umbilical Vein Endothelial Tubule Formation (TUBHUV) Antagonism Assay (AID 2284325; active = hit-call score of the fitted dose curve at least 0.9, where 1 is the maximum)
# Summary of the method: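 Tubule length was imaged via CD31 immunofluorescence after a further 3-day compound exposure in 10 ng/ml VEGF, following 3-day pre-culture of HUVEC with HDF at 1:3. Vehicle 0.1% DMSO; suramin (100 uM) inhibition control.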
smiles,measurement,setting,value
CC(C)(c1ccccc1)c1ccc(O)cc1,outcome,[1],inactive
same,outcome,[2],inactive
same,outcome,SRD5A2 (gene 6716),inactive
O=S(=O)(O)C(F)(F)C(F)(F)C(F)(F)C(F)(F)F,outcome,[3],inactive
same,outcome,[4],inactive
same,outcome,[5],inactive
same,outcome,"CD69, CD69 (gene 969)",inactive
same,outcome,[6],inactive
same,outcome,[7],inactive
same,outcome,[8],inactive
same,outcome,[9],inactive
same,outcome,[10],inactive
same,outcome,[11],inactive
same,outcome,[12],inactive
same,AC50,TTR (gene 7276),788 nM (active)
COc1ccc(O)c(C(C)(C)C)c1,outcome,"CD69, CD69 (gene 969)",inactive
same,outcome,[12],inactive
CC#Cc1cc(C)nc(Nc2ccccc2)n1,outcome,IYD (gene 389434),inactive
CO/C=C(/C(=O)OC)c1ccccc1COc1cccc(C(F)(F)F)n1,AC50,[3],50 µM (active)
same,AC50,[4],22.2 µM (active)
same,AC50,[5],19.7 µM (active)
same,AC50,[6],1.51 µM (active)
same,outcome,[7],inactive
same,outcome,[8],inactive
same,outcome,[9],inactive
same,AC50,[10],9.92 µM (active)
same,AC50,[11],6.8 µM (active)
same,AC50,[12],5.9 µM (active)
O=C(O)C(F)(F)C(F)(F)C(F)(F)C(F)(F)C(F)(F)C(F)(F)C(F)(F)C(F)(F)F,AC50,"CD69, CD69 (gene 969)",41.8 µM (active) and 30 µM (active)
same,AC50,IYD (gene 389434),91.2 µM (active)
same,AC50,TTR (gene 7276),435 nM (active)
c1cc2ccc3cccc4ccc(c1)c2c34,outcome,[13],inactive
CCOP(=S)(OCC)SCSC(C)(C)C,outcome,[3],inactive
same,outcome,[4],inactive
same,outcome,[5],inactive
same,outcome,[7],inactive
same,outcome,[8],inactive
same,outcome,[9],inactive
same,outcome,[10],inactive
same,outcome,[11],inactive
same,outcome,[12],inactive
O=C(O)C(F)(F)C(F)(F)C(F)(F)C(F)(F)C(F)(F)F,outcome,"CD69, CD69 (gene 969)",inactive
same,AC50,TTR (gene 7276),1460 nM (active)
Clc1ccc(C(c2ccccc2Cl)C(Cl)(Cl)Cl)cc1 (stereo not drawn),outcome,[1],inactive
same,outcome,[2],inactive
same,AC50,SRD5A2 (gene 6716),50 µM (active)
CCCCCCCCCC[N+](C)(C)CCCCCCCCCC,AC50,IYD (gene 389434),63.9 µM (active)
same,AC50,[1],5.89 µM (active)
same,AC50,[2],4.7 µM (active)
same,AC50,SRD5A2 (gene 6716),10.3 µM (active)
C=CC(N)=O,outcome,[3],inactive
same,outcome,[4],inactive
same,outcome,[5],inactive
same,outcome,[6],inactive
same,outcome,[7],inactive
same,outcome,[8],inactive
same,outcome,[9],inactive
same,outcome,[10],inactive
same,outcome,[11],inactive
same,outcome,[13],inactive
Oc1ccc(C(c2ccc(O)cc2)(C(F)(F)F)C(F)(F)F)cc1,AC50,[14],65.5 µM (active)
same,outcome,[15],inactive
same,outcome,[16],inactive
ClC1=C(Cl)[C@]2(Cl)[C@@H]3[C@@H]4C[C@@H]([C@H]5O[C@@H]45)[C@@H]3[C@@]1(Cl)C2(Cl)Cl,outcome,[13],inactive
O=C(O)C(F)(F)C(F)(F)C(F)(F)C(F)(F)C(F)(F)C(F)(F)C(F)(F)C(F)(F)C(F)(F)F,AC50,"CD69, CD69 (gene 969)",49.1 µM (active) and 45.4 µM (active)
same,AC50,IYD (gene 389434),95.5 µM (active) and 50.9 µM (active)
same,AC50,TTR (gene 7276),721 nM (active)
CCC(C)c1cc([N+](=O)[O-])cc([N+](=O)[O-])c1O (stereo not drawn),AC50,[1],29.4 µM (active)
same,AC50,[2],9.91 µM (active)
same,AC50,SRD5A2 (gene 6716),53.3 µM (active)
O=S(=O)(O)C(F)(F)C(F)(F)C(F)(F)C(F)(F)C(F)(F)C(F)(F)F,outcome,[3],inactive
same,outcome,[4],inactive
same,outcome,[5],inactive
same,outcome,"CD69, CD69 (gene 969)",inactive
same,outcome,[6],inactive
same,outcome,[7],inactive
same,outcome,[8],inactive
same,outcome,[9],inactive
same,outcome,[10],inactive
same,outcome,[11],inactive
same,outcome,[12],inactive
same,AC50,TTR (gene 7276),455 nM (active) and 190 nM (active)
NS(=O)(=O)C(F)(F)C(F)(F)C(F)(F)C(F)(F)C(F)(F)C(F)(F)C(F)(F)C(F)(F)F,AC50,"CD69, CD69 (gene 969)",38.4 µM (active) and 24.5 µM (active)
same,AC50,IYD (gene 389434),46.1 µM (active)
same,outcome,[12],inactive
same,AC50,TTR (gene 7276),807 nM (active)
Cc1cc(-c2ccc(N)c(C)c2)ccc1N,outcome,[1],inactive
same,outcome,[2],inactive
same,AC50,SRD5A2 (gene 6716),50 µM (active)
ClC(Cl)=C(c1ccc(Cl)cc1)c1ccc(Cl)cc1,outcome,[1],inactive
same,outcome,[2],inactive
same,outcome,SRD5A2 (gene 6716),inactive
CCCCCCCCCc1ccc(O)cc1,AC50,IYD (gene 389434),24.1 µM (active)
